Rows were chosen to be rich in hits. Some 3.2% of all compounds tested hit in one or more screens of this group.
AMA1-RON2 inh = inhibitors of Plasmodium falciparum AMA1-RON2 interaction; AlphaScreen AMA1-biotinylated RON2 peptide binding; Potency, µM (series often up to 58.2 µM), inactives show top-dose activity change, negative = inhibition, usual class: inhibitors; 0.2% of 360,000 active; AID 720542;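 further: 0% = vehicle wells and -100% = peptide control; nearly all actives have a fitted effect of over 45% in size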
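AMA1 (3D7) with his tag at 25 nM final met compounds first, then biotinylated RON2 peptide at 25 nM; detection used donor plus acceptor beads, 10 µg/mL apiece, read by AlphaScreen after 30 min at room temperature.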
Sm TGR inh = blocks Schistosoma mansoni thioredoxin glutathione reductase. purified TGR, DTNB reduction, TNB absorbance 405 nm. Potency, µM (titrated, usually from 114 µM), for the others: at the top dose activity change, negative = inhibition, most hits filed as inhibitors. 3% of 360,000 active; further: nearly all actives have a fitted effect of over 60% in size
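First, TGR (20 nM dispensed) and NADPH were mixed with compound. Second, a 15 min room-temperature incubation followed. Third, further NADPH and then DTNB were added to start the reaction. Finally, TNB absorbance was monitored kinetically.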
RE007 growth inh = less growth of the S. pombe RE007 Vpr strain; Potency, µM (highest dose often 92.2 µM), inactives show at the highest dose activity change, negative = less growth, most hits filed as inhibitors; AID 651644; 0.21% of 360,000 active; S. pombe RE007 Vpr strain, BacTiter-Glo ATP luminescence, 24 h; active means well fitted falling curve with a large enough effect; inconclusive means small, poorly fitted or top-dose-only effect; inactive means no such curve, though single readings can be large or run the other way; further: nearly all actives have a fitted effect of over 50% in size
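Fission yeast RE007 carrying one integrated HIV-1 vpr copy, seeded at OD 0.01 in PMG+AL medium with 23 nL pinned compound. Grown 24 h at 30 degrees; viability read by BacTiter-Glo luminescence after 5 min.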
AmpC inh no detg = blocks E. coli AmpC beta-lactamase in detergent-free assay; AmpC nitrocefin hydrolysis, absorbance 480 nm, 0.0001% Triton; Potency, µM (doses to about 57.1 µM), without a hit: at the highest dose activity change, negative = inhibition, hits mostly inhibitors; 0.52% of 330,000 active; AID 485341;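 further: plate controls were no compound for no effect and no enzyme for full effect; nearly all actives have a fitted effect of over 20% in size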
Target sequence (P00811 whole entry, looked up): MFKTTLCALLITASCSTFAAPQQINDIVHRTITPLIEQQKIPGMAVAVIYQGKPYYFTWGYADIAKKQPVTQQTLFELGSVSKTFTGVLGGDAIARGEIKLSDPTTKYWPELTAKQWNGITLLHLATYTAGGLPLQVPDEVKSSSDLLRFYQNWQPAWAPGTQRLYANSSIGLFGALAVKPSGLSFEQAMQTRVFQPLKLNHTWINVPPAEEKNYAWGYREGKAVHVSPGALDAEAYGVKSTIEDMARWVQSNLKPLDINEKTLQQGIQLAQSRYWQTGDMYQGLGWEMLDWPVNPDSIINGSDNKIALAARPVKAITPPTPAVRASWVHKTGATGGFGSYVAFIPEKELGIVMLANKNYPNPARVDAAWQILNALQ
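AmpC (5.3 nM in the dispensed reagent) in 20 mM phosphate pH 7.0 with 0.01% (detergent screen) or 0.0001% Triton X-100 was preincubated with compounds for 15 min at room temperature. Nitrocefin was then added from an 800 uM solution, and hydrolysis was followed at 480 nm.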
AmpC inh detg = blocks E. coli AmpC beta-lactamase in detergent assay; P00811; AmpC hydrolysis of nitrocefin, absorbance 480 nm, 0.01% Triton; Potency, µM (highest dose often 114 µM), for the others: top-dose activity change, negative = inhibition, usual class: inhibitors; 0.041% of 370,000 active; AID 485294;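 further: 0% = no-compound wells and -100% = no-enzyme wells; nearly all actives have a fitted effect of over 25% in size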
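AmpC (5.3 nM in the dispensed reagent) in 20 mM phosphate pH 7.0 with 0.01% (detergent screen) or 0.0001% Triton X-100 was preincubated with compounds for 15 min at room temperature. Nitrocefin was then added from an 800 uM solution, and hydrolysis was followed at 480 nm.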
* hit, by the source's call; ? = inconclusive; . = no result shown; [ ] = another dose, or the depositor's remark. Unless noted, the call rests on the fitted dose curve; in most records, active means well fitted curve in the direction sought with a large enough effect; inconclusive means small, poorly fitted or top-dose-only effect, or another doubt; inactive means no such curve, though single readings can be large; an effect the other way counts as inactive or inconclusive. Unless noted, on the % scale 0 is the no-effect control and ±100 the full control effect; potency means the concentration at half of the fitted maximal effect.

SMILES | AMA1-RON2 inh | Sm TGR inh | RE007 growth inh | AmpC inh no detg | AmpC inh detg
N#CCN1CCN(CC(=O)c2ccc(Br)cc2)CC1 | 6.0% | 11.2µM* | -4.5% | -5.9% | 10.5%
Cc1ccc(CN(C)C(=O)c2ccc(S(=O)(=O)N(C)c3ccccc3)cc2)o1 | 1.5% | 11.2µM* | -7.2% | 46.4% | -3.6%
Cn1ccc2c(N(Cc3ccccc3)Cc3ccccc3)cc3c(c21)C1CCC3O1 (stereo not given) | ? | . | -7.5% | . | .
COc1ccc(N(C(=O)c2ccncc2)S(=O)(=O)c2cccs2)cc1 | 0.2% | 25.1µM* | 3.5% | -0.7% | 1.9%
CC(C)NC(=O)c1ccc(CSc2nc3ccncc3n2Cc2cccc(F)c2)cc1 | . | 4.6% | . | . | 16.1%
COc1ccc(C(=O)CN2CCN(c3ccc(Cl)cc3)CC2)cc1OC | -8.0% | 35.5µM* | 4.6% | 49.6% | -0.3%
Cc1ccc(N(C(=O)COc2ccccc2C)S(=O)(=O)c2ccc(Cl)cc2)cc1 | . | 9.6% | . | . | 19.0%
Oc1c(C(c2ccc(Cl)cc2)N2CCCC2)cc(Cl)c2cccnc12 (stereo not given) | -58.9% | 3.16µM* | -14.2% | -36.2% | -13.0%
Cc1cc2nn(-c3ccccc3)nc2cc1NC(=O)COc1ccc(Cl)cc1 | . | ? | . | . | 15.4%
CC(C)Cn1c(-c2ccco2)csc1=Nc1cccnc1 | -25.2% | 56.2µM* | -0.3% | -36.1% | 6.7%
COc1ccc(OC)c(/C=C/C(=O)N2C(=O)c3cccc(N)c3C2=O)c1 | 3.4% | -11.7% | -21.9% | 31.6µM* | -2.0%
CCCC(=O)N(C1CC(C)C(C#N)(C#N)C1(C#N)C#N)N(C)C (stereo not given) | -7.3% | 2µM* | -3.5% | 22.1% | 8.7%
COc1ccc(C(=O)N(c2ccc(OC)cc2)S(=O)(=O)c2cccs2)cc1 | 3.3%[2.32 µM] | -1.0% | 0.5% | -22.7% | ?
O=C(OCc1nnc(-c2ccccc2Br)o1)c1ccco1 | 42.4% | . | 2.4% | -49.0% | .
COc1ccc(-c2cc3ccc(O)c(CN4CCOCC4)c3oc2=O)cc1OC | . | -3.0% | . | . | 14.7%
CCOC(=O)Cc1csc(NC(=O)NC2(C(F)(F)F)Oc3ccccc3O2)n1 | 17.9% | 14.1µM* | 0.1% | -35.7% | -9.7%
CCOCCc1nn2c(=O)cc(COC(=O)c3ccc(NC(=O)C4CCCCC4)cc3)nc2s1 | . | 2.0% | . | . | -4.1%
COc1ccc(N2CCN(C(=O)CCc3c(C)nn(-c4ccc(N5CCCC5)nn4)c3C)CC2)cc1 | . | -4.9% | . | . | -7.3%
CCCCC(=O)N/N=C/c1c(O)n(C2CC2)c(=S)[nH]c1=O | 0.6% | -6.0% | 8.7% | 30.1%[2.29 µM] | -7.3%
O=C(/C=C/c1ccco1)OCC(=O)c1cccc([N+](=O)[O-])c1 | -29.9% | -32.8% | 3.7% | -25.6% | -2.3%
CCN(C(=O)c1coc(=O)c(Br)c1)c1ccc2c(c1)OCO2 | -21.9% | 44.7µM* | -13.3% | -5.9% | -16.2%
CCc1ccc(NC(=O)COC(=O)/C=C/c2ccco2)cc1 | -0.3% | . | -13.9% | -11.9% | .
Cn1c(SCC(=O)Nc2ccc(F)cc2)nnc1-c1cccnc1 | -1.0% | -19.4% | -0.8% | 31.6µM* | ?
COc1ccc(NC(=O)/C(Cl)=C(/Cl)S(=O)(=O)Cc2ccccc2)cn1 | 4.1% | 10µM* | ? | -24.9% | -2.8%
Cn1c(/C(C#N)=C/c2ccc(-c3ccc(S(N)(=O)=O)cc3)o2)nc2ccccc21 | 0.0% | 0.2% | 5.3% | 20µM* | -16.5%
SMILES | AMA1-RON2 inh | Sm TGR inh | RE007 growth inh | AmpC inh no detg | AmpC inh detg
O=C(CN1c2ccccc2Sc2ccccc21)NNC(=S)Nc1ccc(Cl)cc1Cl | 20.0% | 10.1% | -9.2% | 15.8µM* | -8.1%
CCC1CN(C(=O)N2CCC(C(=O)NCc3cccs3)CC2)c2ccccc2O1 (stereo not given) | . | -10.1% | . | . | 21.3%
COc1ccc(Cl)cc1NC(=S)NCCCN1CCCC1=O | 9.3% | 50.1µM* | -1.9% | -8.7% | ?
COc1cc2[nH]c(C(=O)N(C)Cc3ccccc3)cc2c(OC)c1OC | -10.0% | -10.8% | 1.2% | 34.1% | 2.3%
CCOc1cc(/C=C2\C(=O)N(CCc3ccc(OC)c(OC)c3)C(C)=C2C(=O)OC)ccc1O | -16.4% | 20µM* | 0.0% | 37.8% | ?
O=C(CSc1ccc2nnc(-c3ccccc3)n2n1)NCc1ccco1 | 0.0% | 44.7µM* | 9.1% | ? | 4.3%
O=C1c2ccccc2NC(c2cccc([N+](=O)[O-])c2)N1O (stereo not given) | 57.6% | -7.2% | 7.6% | -27.1% | -9.0%
COc1ccc(NC(=S)NC(NC(=O)CCl)C(Cl)(Cl)Cl)c([N+](=O)[O-])c1 (stereo not given) | 10.4% | 2.82µM* | -3.0% | -55.9% | -5.7%
Cc1cc(NC(=O)CN2C(=O)c3cccnc3Sc3ccccc32)ccc1Br | . | -4.0% | . | . | -2.9%
CC(C)OCCCN1C(=O)c2[nH]nc(-c3ccccc3O)c2C1c1ccccc1F (stereo not given) | . | 6.1% | . | . | 15.7%
CCCCCS(=O)(=O)c1oc(-c2cccs2)nc1S(=O)(=O)c1ccc(C)cc1 | . | 2.82µM* | . | . | -5.1%
Cc1cc2cc(C=C(C#N)C#N)c(Cl)nc2cc1C | 4.4% | 3.16µM* | . | -27.5% | -11.6%
CCN(Cc1ccccc1)C(=O)c1cc2c(OC)c(OC)c(OC)cc2[nH]1 | -10.1% | 35.5µM* | -12.4% | 60.4% | ?
CCc1ccccc1-n1c(SCC(=O)NC)nnc1-c1ccco1 | -7.3% | -19.2% | 6.2% | -4.4% | ?
O=C1CC(Sc2nnc(-c3ccccc3O)o2)C(=O)N1c1ccccc1 (stereo not given) | 26.5% | 3.98µM* | 50.1µM* | -36.9% | ?
CC(C)c1nc(N2CCN(C(=O)c3ccco3)CC2)c2c3c(sc2n1)CCCC3 | -16.3% | 28.2µM* | 7.5% | 70.4% | -11.3%
CCOC(=O)c1c(C)[nH]c(C)c1S(=O)(=O)N1CCCC(C(=O)Nc2ccccc2OCC)C1 (stereo not given) | . | -1.8% | . | . | 4.3%
Cc1c(CCOC(=O)CC23CC4CC(CC(C4)C2)C3)sc[n+]1Cc1ccccc1 | -0.6% | -10.7% | 29.6% | 66.5% | -8.6%
Cc1ccc(CS(=O)Cc2ccc(C(=O)NC3CCCC(C)C3C)o2)cc1 (stereo not given) | -4.0% | 35.5µM* | 2.0% | 82.8% | ?
O=C(Nc1ccc2cn[nH]c2c1)c1c(Cl)cccc1Cl | 4.7%[11.6 µM] | 0.6% | 3.5% | -22.1% | 2.3%
COC(=O)c1ccc(Oc2nc3c(c(=O)n(C)c(=O)n3C)n2Cc2ccc(Cl)c(Cl)c2)cc1 | . | -3.9% | . | . | -5.2%
CCN(CC)S(=O)(=O)c1ccc(-c2ccc(S(=O)(=O)N(CC)CC)cc2)cc1 | 9.0% | -11.2% | 1.1% | -6.9% | -1.1%
O=C(N/N=C/c1c(O)n(C2CCCCC2)c(=S)[nH]c1=O)c1ccccc1 | 98.0% | -30.0% | 5.9% | -30.4% | -12.1%
Oc1ccc(C23CC4CC(CC(C4)C2)C3)cc1O | -22.4% | 1.78µM* | ? | -29.3% | 4.2%
Cc1ccc(-n2nc(C)c3c(=O)[nH]c(C(F)(F)F)nc32)cc1 | . | -0.2% | . | -7.0% | -0.6%
O=C1NC(=O)N(Cc2ccccc2)C(=O)/C1=C\c1ccco1 | ? | -48.0% | 1.0% | -26.2%[11.4 µM] | -14.8%
